For 40 compounds, growth inhibition results are on record in PubChem BioAssay (NCI).

This is part of a sample that, as a whole, favours compounds with a hit. Of some 79,000 tested, about 15% had one in any assay. Active and inactive are the calls of the source. Rule as the data show it: active = growth inhibition above about 70%; inactive = the rest.

The nature of the experiment: NCI Yeast Anticancer Drug Screen. Data for the rad50 strain (AID 155).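 Also: 0% = growth of vehicle-only cultures of the same strain.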 As to conditions: S. cerevisiae rad50 strain growth inhibition; at 50.0 µM; stronger effect = higher value. Summed up:
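Cells are treated with compound, grown, and their growth is then scored against vehicle-only cultures of the same repair-deficient yeast strain.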
In the case of `CC(=O)OC1/C=C(/C)CCC2OC2(C)CC2OC(=O)C3(CC3)C12` (stereo not given), the growth inhibition was 0.85% (inactive).

As for `CCCCCCCCCCCC(=O)Nc1cc(Cl)c(OC)cc1OC`, the growth inhibition was -17.4% (inactive).

As to `CC(C)c1cccc(C(C)C)c1NC(=O)OC1CCCCC1C` (stereo not given), the growth inhibition is -21.1% (inactive). For `c1ccc(OCCCCN2CCNCC2)cc1` the value was 1.85% (inactive). `NC(N)=NCCCS`: the growth inhibition is 11.9% (inactive). Next, `CCN(CC)CCCC(C)NC1CCCc2cc3c(cc21)C(=O)c1ccccc1C3=O` (stereo not given): 34% (inactive); `O=C(N/N=C/c1cccc(C(F)(F)F)c1)c1ccncc1`: 12.8% (inactive). Turning to `CC(C)C(=O)NCCc1ccccc1`, the growth inhibition is 0% (inactive). Next, `CC12OC(=O)CC1C(c1ccccc1)(c1ccccc1)O2` (stereo not given): -7% (inactive); `Clc1ccc(OCc2nnc3n2N=C(c2ccc(Br)cc2)CS3)cc1`: 5.5% (inactive). Next, `O=C1NC(=O)C(c2cccc(F)c2)N1` (stereo not given): -12.1% (inactive); `COc1ccc2c(c1O)C1(CCN(C)C)CC(=O)CCC1C=C2` (stereo not given): 13.2% (inactive); `COc1cc(C(OC(C)=O)OC(C)=O)c(Cl)cc1OC(C)=O`: 5.5% (inactive). On to `CCc1nc(Nc2cccc(Cl)c2)c2cnn(-c3ccccc3)c2n1`, for which the growth inhibition is -11.2% (inactive). On to `O=C(O)c1ccc(C(=O)O)nc1`, for which the growth inhibition was -39.7% (inactive). `CN(C)CCCNC(=O)CCNC(=O)c1cc(NC(=O)c2cc(NC(=O)c3cc(NC(=O)c4nccn4C)cn3C)cn2C)cn1C`: the growth inhibition was 24.4% (inactive). As to `O=COC1CCCCCC1`, the growth inhibition was -8.55% (inactive).

Regarding `CCS(=O)CCCN1CCc2ccccc2C1` (stereo not given), the growth inhibition was 25.5% (inactive).

Take `O=[N+]([O-])c1ccc(N/N=C/c2ccccc2O)c([N+](=O)[O-])c1`: the growth inhibition is 5.05% (inactive). In the case of `C/C(=N\NC(=S)N1CC2CCC(CC2)C1)c1cccc(C)n1`, the growth inhibition was 22.1% (inactive). For `COC(=O)C1(C(=O)OC)CC(=O)c2c(OC(=O)c3cccc(OC)c3C#N)ccc(OC(=O)c3cccc(OC)c3C#N)c2C1` the value was 1.05% (inactive); for `CN(C)CC(C)(C)CO`, 7.2% (inactive). For the compound `CCCCCC(O)c1ccccc1` (stereo not given), the growth inhibition was 22.7% (inactive). With `C/C(=C/C(=O)O)CC/C=C(/C)C(=O)O`, the growth inhibition is -0.15% (inactive). Turning to `CC[N+](CC)=c1ccc2nc3c(cc(Nc4ccccc4)c4ccccc43)oc-2c1.[Cl][Zn][Cl]`, the growth inhibition is 18.4% (inactive). Next, `Nc1nc2nn(-c3ccc(C(=O)NC(CCC(=O)O)C(=O)O)cc3)nc2c(=O)[nH]1` (stereo not given): 7.05% (inactive). Next, `OCC1CCNCC1`: 22.1% (inactive); `CC(=O)OC1[C@H](OC(C)=O)C2=C(C)[C@@H](OC(C)=O)C[C@@]2(C(C)(C)O)[C@@H](OC(C)=O)[C@H]2[C@@]1(C)[C@@H](OC(C)=O)CC(OC(C)=O)[C@]21CO1` (stereo not given in full): 3.4% (inactive); `O=C(O)CCc1c[nH]c(=S)[nH]1`: 10% (inactive). On to `CC1(C)NC(c2ccccc2)c2ccsc2-n2cccc21` (stereo not given), for which the growth inhibition is -27.7% (inactive). With `c1ccc(-c2cc3ccccc3c(-c3ccccc3)c2-c2ccccc2)cc1`, the growth inhibition is -18.6% (inactive).

For `Cc1ccc(Nc2ccc(O)cc2)cc1`, the growth inhibition was 40.4% (inactive). On to `CCSC1(SCC)C(=O)OC2=C(CCCCC2)C1N(C)c1ccccc1` (stereo not given), for which the growth inhibition was -15.2% (inactive). As for `Cn1ccc2c([N+](=O)[O-])cccc2c1=O`, the growth inhibition is 4.1% (inactive). As to `Nc1ccc(C(=O)O)c([N+](=O)[O-])c1`, the growth inhibition was 0.7% (inactive). Next, `Nc1c(Cl)ncnc1NCCCCCCCCCCCCNc1ncnc(Cl)c1N`: -6.4% (inactive); `N#Cc1ccc(-n2cccc2)cc1`: -1.8% (inactive). As to `CCOC(=O)C1CC1C#N` (stereo not given), the growth inhibition is 3.4% (inactive).

In the case of `CCC(=O)c1ccc2ccccc2c1`, the growth inhibition is 5.1% (inactive). Consider `CC(C)NC1(C#N)CCN(Cc2ccccc2)CC1`, for which the growth inhibition is -29.8% (inactive).
